Compound activity (PubChem)
AMA1-RON2 inh: AMA1-RON2 (P. falciparum) interaction inhibition; AlphaScreen AMA1-biotinylated RON2 peptide binding; Potency, µM (top dose mostly 58.2 µM), inactives show top-dose activity change, negative = inhibition, most hits filed as inhibitors; 360,000 tested, 0.2% active;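 note: potency is the fitted concentration of half-maximal effect; 0% = vehicle wells and -100% = peptide control; nearly all actives have a fitted effect of over 45% in size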
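AMA1 (3D7) with his tag at 25 nM final met compounds first, then biotinylated RON2 peptide at 25 nM; detection used donor plus acceptor beads, 10 µg/mL apiece, read by AlphaScreen after 30 min at room temperature.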
SARS PLP yeast: inhibitors of SARS-CoV papain-like protease in yeast; AID 485353; Potency, µM (top dose mostly 32.9 µM), for the others: at the highest dose activity, positive = growth rescue, most hits filed as activators; 330,000 tested, 0.19% active; S. cerevisiae expressing SARS-CoV PLpro, growth rescue; calls by dose curve; note: potency is the fitted concentration of half-maximal effect; 0% is about no effect; nearly all actives have a fitted effect of over 55% in size
Pf growth 48h: inhibits P. falciparum growth in the first generation, 48 h. P. falciparum luciferase growth in erythrocytes, 48 h. Potency, µM (top dose mostly 28.7 µM), without a hit: top-dose activity change, negative = inhibition, actives largely listed as inhibitors. 310,000 tested, 5.9% active; note: potency is the fitted concentration of half-maximal effect; % is set by controls: 0 for no effect and ±100 for the full control effect
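First compound was added to culture medium, then infected red cells at 0.1% parasitemia and 2% hematocrit (final). After incubation at 37 C under 5% CO2, luciferase detection reagent was dispensed and light output recorded.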
Pf growth 96h: P. falciparum growth inhibition at 96 hours; Potency, µM (highest dose often 28.7 µM), inactives show at the highest dose activity change, negative = inhibition, actives largely listed as inhibitors; AID 504834; P. falciparum luciferase reporter growth, 96 h; 320,000 tested, 6.9% active; note: potency is the fitted concentration of half-maximal effect; % is set by controls: 0 for no effect and ±100 for the full control effect
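Parasite growth measured via integrated firefly luciferase reporter in P. falciparum. Infected erythrocytes at 2% hematocrit, 0.05% parasitemia final were treated 96 hours at 37 C under 5% CO2, and luminescence was read.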
Shiga toxin inh: Shiga toxin inhibition | Vero cells, Shiga toxin protein synthesis inhibition reporter | 290,000 tested, 9.2% active | inhibition, % at 38.7 µM; in the data active = inhibition mostly above about 28%, no sharp cut-off; inactive = mostly below about 43%; note: 0% is about no effect
CHX counter: counter-screen hit for Shiga toxin inhibitors, cycloheximide; cell reporter, cycloheximide protein synthesis inhibition counterscreen; AID 2314; 300,000 tested, 12% active; max response, %; in the data active = max response mostly above about 13%, no sharp cut-off; inactive = mostly below about 14%; note: read at 38.3 µM for the half of the compounds with a filed dose; 0% is about no effect
Active calls of the source: *; i = inactive; ? = inconclusive; / = not tested or not shown; [ ] = dose if it differs, or a comment. The list is not random: actives were taken first. Their share in the collection is about 19%. Unless noted, calls come from the whole dose curve; as a rule, active = well fitted curve in the direction sought with a large enough effect; inconclusive = small, poorly fitted or top-dose-only effect, or another doubt; inactive = no such curve, though single readings can be large; an effect the other way counts as inactive or inconclusive.

SMILES	AMA1-RON2 inh	SARS PLP yeast	Pf growth 48h	Pf growth 96h	Shiga toxin inh	CHX counter
CC(C)(C)N1C(=O)[C@H]2[C@@H](c3ccc(Br)cc3)N3C(=O)N(c4cccc(Cl)c4)C(=O)[C@@]3(Cc3ccccc3)[C@H]2C1=O	8%	-1%	3.3µM*	4.7µM*	/	/
COc1ccc([C@@H]2[C@@H]3C(=O)N(C(C)(C)C)C(=O)[C@@H]3[C@]3(Cc4ccccc4)C(=O)N(c4cccc(Cl)c4)C(=O)N23)cc1	0%	0%	6.6µM*	9.3µM*	/	/
O=C(COc1ccccc1Cl)Nc1ccc2c(c1)OCO2	0%	-2%	219%	-12%	71*	42*
O=C(/C=C/c1ccc2c(c1)OCO2)N1CCCCC1	-8%	-10%	155%	?	45*	39*
CCC(=O)N(C)C[C@H]1Oc2ncc(C#Cc3ccncc3)cc2C(=O)N([C@@H](C)CO)C[C@@H]1C	8%	/	/	/	/	/
Cc1ccc(-c2cc(-c3ccccc3)cc(-c3ccccc3)[n+]2-c2ccc(C(=O)O)cc2)cc1	15%	-20%	?	?	/	/
O=C(/C=C/c1ccc2c(c1)OCO2)N1CCN(c2ccc(Cl)cc2)CC1	-4%	13%	32%	-2%	-3	-2
CN(CC(=O)Nc1n[nH]c(=S)s1)S(=O)(=O)c1cccc2cccnc12	81%	3%	-5%	5.2µM*	-7	-5
O=C(O)C1CCCN(C(=O)/C=C/c2ccccc2)CC1 (stereo not drawn)	9%	/	/	/	/	/
Brc1ccc(-[n+]2c(-c3ccccc3)cc(-c3ccccc3)cc2-c2ccccc2)cc1	-4%	-8%	1.9µM*	0.83µM*	/	/
COc1ccc([C@@H]2[C@@H]3C(=O)N(C(C)(C)C)C(=O)[C@@H]3[C@]3(Cc4ccccc4)C(=O)N(c4ccccc4)C(=O)N23)cc1	10%	3%	?	?	/	/
CCCOC(=O)c1ccc(-[n+]2c(-c3ccccc3)cc(-c3ccccc3)cc2-c2ccccc2)cc1	2%	2%	2.3µM*	1.3µM*	/	/
Cc1csc(NC(=O)CN(C)S(=O)(=O)c2cccc3cccnc23)n1	-1%	-9%	/	66%	4	5
CCOC(=O)C1CCCN(C(=O)/C=C/c2ccccc2)CC1 (stereo not drawn)	-2%	/	/	/	/	/
Cc1c(Cl)cccc1NC(=S)NC1CCN(C(C)C)CC1	7%	-1%	?	9%	-5	0
CCOC(=O)C1CCN(C(=O)/C=C/c2ccccc2)CC1	0%	3%	i	12%	73*	33
COc1ccccc1OCC(=O)Nc1ccc2c(c1)OCO2	-23%	-7%	46%	-8%	66*	25*
CCCc1nc2c(C)cc(Br)cn2c1Cc1ccc(C)cc1	0%	/	/	/	/	/
CCN1CCc2c(OCC(=O)Nc3ccc4c(c3)OCCO4)cccc2C1=O	/	-1%	-40%[1.15 µM]	6.6µM*	-3	-7
C[N+](C)(CCOc1ccccc1)Cc1ccccc1 (tested in a mixture with another compound)	-2%	?	10µM*	41%	1	-2
COC(=O)C1(Cc2cc(-c3cccnc3)no2)CCN(C(=O)OC(C)(C)C)CC1	-3%	-12%	?	10µM*	12	10.0*
N#C/C(=C(/O)CSc1ncn[nH]1)c1nc2ccccc2[nH]1	79%	-1%	?	?	-8	-3
O=C(NC(=S)NCCc1ccccc1)c1cccc(Cl)c1	52%	0%	9%	7%	-12	11
COc1ccc(-[n+]2c(-c3ccccc3)cc(-c3ccc(C)cc3)cc2-c2ccccc2)cc1	?	-20%	0.93µM*	145%	-15	-9
Cc1ccc2cccc(OCC(=O)Nc3ccc4c(c3)OCO4)c2n1	-13%	-8%	-4%	-3%	48	-3
SMILES	AMA1-RON2 inh	SARS PLP yeast	Pf growth 48h	Pf growth 96h	Shiga toxin inh	CHX counter
CN(Cc1cn(Cc2ccc(Cl)cc2)nn1)C1CN(Cc2cn(Cc3ccc(Cl)cc3)nn2)S(=O)(=O)C1 (stereo not drawn)	1%	/	/	/	/	/
COc1cc(C)ccc1OCC(=O)Nc1ccc2c(c1)OCO2	-2%	-14%	154%	105%	/	/
CCN1C(=NCC(C)C)N[C@@H](c2ccccc2)[C@H](C(=O)OC)[C@H]1C	/	-2%	35%	?	-3	-3
CCOc1ccc(C(=O)NCC(C)C)cc1	-3%	/	57%	281%	57*	22*
CN(C)C(CNC(=O)C1CCN(C(=O)/C=C/c2ccccc2)CC1)c1ccccc1 (stereo not drawn)	-16%	3%	-23%	-30%	59*	38*
CC(C)(C)CC(C)(C)c1ccc(OCCO)cc1	/	/	-27%	?	/	/
CCOC(=O)C1=NN(N=O)C2(CC(=O)N(c3cc(C)cc(C)c3)C2=O)C1 (stereo not drawn)	2%	4%	-4%	/	-7	-4
CCOc1ccc(C(=O)NCc2ccncc2)cc1	-8%	-3%	7%	4.1µM*	-6	-3
O=C(NCc1cccs1)C1C(=O)Nc2ccccc2C(=O)N1Cc1ccccc1 (stereo not drawn)	7%	/	/	/	/	/
O=C(O)c1ccc(-[n+]2c(-c3ccccc3)cc(-c3ccccc3)cc2-c2ccccc2)cc1	-5%	-5%	?	?	/	/
CCOC(=O)C1CCN(C(=O)/C=C/c2ccc3c(c2)OCO3)CC1	-7%	-2%	131%	-47%	77	29*
CSc1ccccc1C(=O)NC1CCCc2ccccc21 (stereo not drawn)	-5%	-4%	-13%	?	-8	-3
CCOc1ccc(C(=O)NC(C)C2COc3ccccc3O2)cc1 (stereo not drawn)	-8%	-1%	33%	1%	34	11*
CCOc1ccc(C(=O)NCC(C)NC(=O)c2ccc(OCC)cc2)cc1 (stereo not drawn)	-16%	-3%	7%	0%	0	1
COCCN(C(=O)COC(=O)c1ccc(Cl)s1)c1c(N)n(Cc2ccccc2)c(=O)[nH]c1=O	-9%	-3%	0%	41%	/	/
Cc1ccccc1OCC(=O)Nc1ccc2c(c1)OCO2	-4%	-10%	49%	/	157*	32*
COc1ccc(-c2cc(-c3ccccc3)[n+](C)c(-c3ccccc3)c2)cc1	-10%	-2%	?	?	-4	0
CCOc1ccc(C(=O)NCC(c2cccs2)N(C)C)cc1 (stereo not drawn)	-7%	?	16%	?	28*	35*
CC(NC(=O)COc1ccccc1)C1COc2ccccc2O1 (stereo not drawn)	2%	/	/	/	/	/
Cc1ccccc1OCC(=O)OCC(=O)Nc1ccc2c(c1)OCCO2	13%	3%	-12%	23%	/	/
CC(C)(C)CC(C)(C)c1ccc(OCCOCC[N+](C)(C)Cc2ccccc2)cc1	-2%	/	0.93µM*	0.47µM*	/	/
